# Data published in PubChem BioAssay (NCI).
# The panel holds about 79,000 compounds, 15% with a hit somewhere; the sample as a whole holds those more often. A number with no mark means an inactive call. Activity calls are given as the source filed them. Rule as the data show it: active = growth inhibition above about 70%; inactive = the rest.
# What was measured:
# [1] = NCI Yeast Anticancer Drug Screen. Data for the rad52 strain (AID 147);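 also: 0% = growth of vehicle-treated control cultures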; conditions: S. cerevisiae rad52 mutant growth inhibition, stronger effect = higher value
# In short: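 The repair-mutant yeast strain was incubated with compounds, then growth was read and inhibition derived relative to vehicle.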
# [2] = NCI Yeast Anticancer Drug Screen. Data for the wt1 strain (AID 149);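 also: 0% = growth of vehicle-treated wt1 cultures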; conditions: S. cerevisiae wt1 strain (SPY 50644) growth inhibition, stronger effect = higher value
# In short: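 wt1 strain grown with compound or vehicle; inhibition taken from the growth difference.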
# [3] = NCI Yeast Anticancer Drug Screen. Data for the rad50EPP+ strain (AID 151);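 also: 0% = growth of vehicle-treated control cultures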; conditions: S. cerevisiae rad50 mutant strain, stronger effect = higher value
# In short: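 Vehicle-normalised growth inhibition; rad50EPP+ yeast strain, altered in DNA damage repair, compound-treated.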
# [4] = NCI Yeast Anticancer Drug Screen. Data for the mgt1 strain (AID 153); conditions: S. cerevisiae mgt1 mutant growth inhibition, stronger effect = higher value
# In short: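 Vehicle-normalized growth inhibition is determined in mgt1 yeast, a strain selected for a defined alteration in DNA repair or cell cycle control.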
# [5] = NCI Yeast Anticancer Drug Screen. Data for the rad50 strain (AID 155);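 also: 0% = growth of vehicle-only cultures of the same strain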; conditions: S. cerevisiae rad50 strain growth inhibition, stronger effect = higher value
# In short: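 DNA repair mutant yeast, compound exposure, growth read-out; inhibition is taken relative to vehicle.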
# [6] = NCI Yeast Anticancer Drug Screen. Data for the mec2-1 strain (AID 157); conditions: S. cerevisiae mec2-1 strain, stronger effect = higher value
# In short: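 Mutant yeast (mec2-1) grown with compound; growth inhibition relative to vehicle control reported.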
# [7] = NCI Yeast Anticancer Drug Screen. Data for the rad14 strain (AID 159);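 also: 0% = growth of vehicle-treated control cultures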; conditions: S. cerevisiae rad14 strain growth inhibition, stronger effect = higher value
# In short: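 DNA repair-defective yeast, compound-exposed; % growth inhibition derived by comparison with vehicle-treated controls.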
# [8] = NCI Yeast Anticancer Drug Screen. Data for the sgs1 mgt1 strain (AID 161);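 also: 0% = growth of cultures given vehicle only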; conditions: S. cerevisiae sgs1 mgt1 strain, stronger effect = higher value
# In short: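 Percent growth inhibition was derived by comparing compound-exposed mutant yeast with vehicle-exposed cultures. The strain carries alterations in DNA damage repair.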
# [9] = NCI Yeast Anticancer Drug Screen. Data for the CLN2oe strain (AID 163);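 also: 0% = growth of vehicle-only control cultures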; conditions: S. cerevisiae CLN2oe strain, stronger effect = higher value
# In short: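 Compounds are applied to yeast harbouring a defined cell-cycle control change; reduced growth compared with vehicle-treated controls gives the value.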
# [10] = NCI Yeast Anticancer Drug Screen. Data for the cln2 rad14 strain (AID 165);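 also: 0% = growth equal to vehicle treated cultures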; conditions: S. cerevisiae cln2 rad14 strain, stronger effect = higher value
# In short: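 Readout is yeast growth inhibition versus vehicle-treated controls, using a strain with cln2 and rad14 alterations exposed to compound.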
# [11] = NCI Yeast Anticancer Drug Screen. Data for the bub3 strain (AID 167); conditions: S. cerevisiae bub3 mutant strain, stronger effect = higher value
# In short: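 In this screen, a yeast mutant lacking normal mitotic checkpoint function is challenged with compound. Relative growth versus vehicle gives the inhibition value.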
# [12] = NCI Yeast Anticancer Drug Screen. Data for the wt2 strain (AID 169);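 also: 0% = growth of vehicle-treated yeast cultures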; conditions: S. cerevisiae wt2 strain growth inhibition, stronger effect = higher value
# In short: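 Against vehicle-treated controls, the growth of yeast exposed to each compound was compared, and the inhibition was recorded.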
# [13] = NCI Yeast Anticancer Drug Screen. Data for the mlh1 strain (AID 171);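 also: 0% = growth of vehicle-treated control cultures of the same strain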; conditions: S. cerevisiae mlh1 strain growth inhibition, stronger effect = higher value
# In short: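 Measured: yeast growth. Reference: vehicle-treated controls. Organism: strain with a defined alteration affecting DNA damage repair or cell cycle control, treated with compound.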
# [14] = NCI Yeast Anticancer Drug Screen. Data for the sgs1 strain (AID 173);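 also: 0% = growth of vehicle-only control cultures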; conditions: S. cerevisiae sgs1 mutant, stronger effect = higher value
# In short: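 Each compound was added to cultures of the altered yeast strain. Growth was recorded, and inhibition was derived by comparison with vehicle controls.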
# [15] = NCI Yeast Anticancer Drug Screen. Data for the mlh1 rad18 strain (AID 175); conditions: S. cerevisiae mlh1 rad18 strain growth inhibition, stronger effect = higher value
# In short: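 Genetically defined yeast (DNA repair-deficient) exposed to compounds; growth inhibition determined relative to vehicle.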
# [16] = NCI Yeast Anticancer Drug Screen. Data for the rad18 strain (AID 177); conditions: S. cerevisiae rad18 mutant growth inhibition, stronger effect = higher value
# In short: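 Vehicle-treated cultures served as the baseline for scoring compound-induced growth inhibition in DNA-repair-mutant yeast.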
# [17] = at 5.0 µM (retest, dose inferred, filed as 0.5)
# [18] = at 50.0 µM (retest, dose inferred, filed as 5.0)
smiles,measurement,setting,value
CCN(CC)CC(O)c1ccc2ccc3ccccc3c2c1 (stereo unspecified),growth inhibition,[1]; at 1.2 µM,3%
same,growth inhibition,[1]; at 3.7 µM,7%
same,growth inhibition,[1]; at 11.0 µM,14%
same,growth inhibition,[1]; at 33.0 µM,14%
same,growth inhibition,[1]; at 100.0 µM,46%
same,growth inhibition,[2]; at 1.2 µM,4%
same,growth inhibition,[2]; at 3.7 µM,10%
same,growth inhibition,[2]; at 11.0 µM,18%
same,growth inhibition,[2]; at 33.0 µM,16%
same,growth inhibition,[2]; at 100.0 µM,19%
same,growth inhibition,[3]; at 1.2 µM,-1%
same,growth inhibition,[3]; at 3.7 µM,1%
same,growth inhibition,[3]; at 11.0 µM,2%
same,growth inhibition,[3]; at 33.0 µM,-1%
same,growth inhibition,[3]; at 100.0 µM,-11%
same,growth inhibition,[4]; at 1.2 µM,2%
same,growth inhibition,[4]; at 3.7 µM,4%
same,growth inhibition,[4]; at 11.0 µM,6%
same,growth inhibition,[4]; at 33.0 µM,21%
same,growth inhibition,[4]; at 100.0 µM,59%
same,growth inhibition,[5]; at 1.2 µM,6%
same,growth inhibition,[5]; at 3.7 µM,10%
same,growth inhibition,[5]; [17],-1%
same,growth inhibition,[5]; at 11.0 µM,15%
same,growth inhibition,[5]; at 33.0 µM,10%
same,growth inhibition,[5]; [18],52%
same,growth inhibition,[5]; at 50.0 µM,70.9% (active)
same,growth inhibition,[5]; at 100.0 µM,39%
same,growth inhibition,[6]; at 1.2 µM,3%
same,growth inhibition,[6]; at 3.7 µM,7%
same,growth inhibition,[6]; [17],15%
same,growth inhibition,[6]; at 11.0 µM,11%
same,growth inhibition,[6]; at 33.0 µM,15%
same,growth inhibition,[6]; [18],20%
same,growth inhibition,[6]; at 50.0 µM,37.4%
same,growth inhibition,[6]; at 100.0 µM,33%
same,growth inhibition,[7]; at 1.2 µM,7%
same,growth inhibition,[7]; at 3.7 µM,23%
same,growth inhibition,[7]; at 11.0 µM,35%
same,growth inhibition,[7]; at 33.0 µM,28%
same,growth inhibition,[7]; at 100.0 µM,70% (active)
same,growth inhibition,[8]; [17],16%
same,growth inhibition,[8]; [18],7%
same,growth inhibition,[8]; at 50.0 µM,42.7%
same,growth inhibition,[9]; at 1.2 µM,0%
same,growth inhibition,[9]; at 3.7 µM,5%
same,growth inhibition,[9]; at 11.0 µM,15%
same,growth inhibition,[9]; at 33.0 µM,35%
same,growth inhibition,[9]; at 100.0 µM,57%
same,growth inhibition,[10]; [17],-22%
same,growth inhibition,[10]; [18],-22%
same,growth inhibition,[10]; at 50.0 µM,32%
same,growth inhibition,[11]; at 1.2 µM,1%
same,growth inhibition,[11]; at 3.7 µM,4%
same,growth inhibition,[11]; [17],10%
same,growth inhibition,[11]; at 11.0 µM,-20%
same,growth inhibition,[11]; at 33.0 µM,43%
same,growth inhibition,[11]; [18],71% (active)
same,growth inhibition,[11]; at 50.0 µM,65.2%
same,growth inhibition,[11]; at 100.0 µM,45%
same,growth inhibition,[12]; at 1.2 µM,2%
same,growth inhibition,[12]; at 3.7 µM,8%
same,growth inhibition,[12]; at 11.0 µM,17%
same,growth inhibition,[12]; at 33.0 µM,21%
same,growth inhibition,[12]; at 100.0 µM,36%
same,growth inhibition,[13]; at 1.2 µM,8%
same,growth inhibition,[13]; at 3.7 µM,8%
same,growth inhibition,[13]; at 11.0 µM,16%
same,growth inhibition,[13]; at 33.0 µM,16%
same,growth inhibition,[13]; at 100.0 µM,40%
same,growth inhibition,[14]; at 1.2 µM,8%
same,growth inhibition,[14]; at 3.7 µM,17%
same,growth inhibition,[14]; at 11.0 µM,34%
same,growth inhibition,[14]; at 33.0 µM,48%
same,growth inhibition,[14]; at 100.0 µM,64%
same,growth inhibition,[15]; [17],3%
same,growth inhibition,[15]; [18],19%
same,growth inhibition,[15]; at 50.0 µM,51.1%
same,growth inhibition,[16]; at 1.2 µM,17%
same,growth inhibition,[16]; at 3.7 µM,22%
same,growth inhibition,[16]; at 11.0 µM,27%
same,growth inhibition,[16]; at 33.0 µM,38%
same,growth inhibition,[16]; at 100.0 µM,59%
CCCc1cc(C(=O)OCC)cc(CCC)c1O,growth inhibition,[1]; at 1.2 µM,-2%
same,growth inhibition,[1]; at 3.7 µM,-8%
same,growth inhibition,[1]; at 11.0 µM,-9%
same,growth inhibition,[1]; at 33.0 µM,-11%
same,growth inhibition,[1]; at 100.0 µM,97% (active)
same,growth inhibition,[2]; at 1.2 µM,-1%
same,growth inhibition,[2]; at 3.7 µM,-5%
same,growth inhibition,[2]; at 11.0 µM,-9%
same,growth inhibition,[2]; at 33.0 µM,-13%
same,growth inhibition,[2]; at 100.0 µM,93% (active)
same,growth inhibition,[3]; at 1.2 µM,-2%
same,growth inhibition,[3]; at 3.7 µM,3%
same,growth inhibition,[3]; at 11.0 µM,14%
same,growth inhibition,[3]; at 33.0 µM,21%
same,growth inhibition,[3]; at 100.0 µM,25%
same,growth inhibition,[4]; at 1.2 µM,-3%
same,growth inhibition,[4]; at 3.7 µM,-4%
same,growth inhibition,[4]; at 11.0 µM,-9%
same,growth inhibition,[4]; at 33.0 µM,-12%
same,growth inhibition,[4]; at 100.0 µM,97% (active)
same,growth inhibition,[5]; at 1.2 µM,-8%
same,growth inhibition,[5]; at 3.7 µM,-49%
same,growth inhibition,[5]; [17],5%
same,growth inhibition,[5]; at 11.0 µM,16%
same,growth inhibition,[5]; at 33.0 µM,0%
same,growth inhibition,[5]; [18],3%
same,growth inhibition,[5]; at 50.0 µM,93.1% (active)
same,growth inhibition,[5]; at 100.0 µM,98% (active)
same,growth inhibition,[6]; at 1.2 µM,-4%
same,growth inhibition,[6]; at 3.7 µM,-5%
same,growth inhibition,[6]; [17],-47%
same,growth inhibition,[6]; at 11.0 µM,-13%
same,growth inhibition,[6]; at 33.0 µM,-12%
same,growth inhibition,[6]; [18],8%
same,growth inhibition,[6]; at 50.0 µM,96.1% (active)
same,growth inhibition,[6]; at 100.0 µM,95% (active)
same,growth inhibition,[7]; at 1.2 µM,-1%
same,growth inhibition,[7]; at 3.7 µM,-2%
same,growth inhibition,[7]; at 11.0 µM,-11%
same,growth inhibition,[7]; at 33.0 µM,-8%
same,growth inhibition,[7]; at 100.0 µM,96% (active)
same,growth inhibition,[8]; [17],1%
same,growth inhibition,[8]; [18],27%
same,growth inhibition,[8]; at 50.0 µM,79.3% (active)
same,growth inhibition,[9]; at 1.2 µM,-1%
same,growth inhibition,[9]; at 3.7 µM,-6%
same,growth inhibition,[9]; at 11.0 µM,-9%
same,growth inhibition,[9]; at 33.0 µM,-30%
same,growth inhibition,[9]; at 100.0 µM,96% (active)
same,growth inhibition,[10]; [17],2%
same,growth inhibition,[10]; [18],-29%
same,growth inhibition,[10]; at 50.0 µM,93.8% (active)
same,growth inhibition,[11]; at 1.2 µM,0%
same,growth inhibition,[11]; at 3.7 µM,10%
same,growth inhibition,[11]; [17],31%
same,growth inhibition,[11]; at 11.0 µM,39%
same,growth inhibition,[11]; at 33.0 µM,63%
same,growth inhibition,[11]; [18],77% (active)
same,growth inhibition,[11]; at 50.0 µM,96.7% (active)
same,growth inhibition,[11]; at 100.0 µM,97% (active)
same,growth inhibition,[12]; at 1.2 µM,-1%
same,growth inhibition,[12]; at 3.7 µM,4%
same,growth inhibition,[12]; at 11.0 µM,-7%
same,growth inhibition,[12]; at 33.0 µM,-3%
same,growth inhibition,[12]; at 100.0 µM,94% (active)
same,growth inhibition,[13]; at 1.2 µM,-4%
same,growth inhibition,[13]; at 3.7 µM,-4%
same,growth inhibition,[13]; at 11.0 µM,-8%
same,growth inhibition,[13]; at 33.0 µM,-8%
same,growth inhibition,[13]; at 100.0 µM,98% (active)
same,growth inhibition,[14]; at 1.2 µM,-2%
same,growth inhibition,[14]; at 3.7 µM,-2%
same,growth inhibition,[14]; at 11.0 µM,-3%
same,growth inhibition,[14]; at 33.0 µM,18%
same,growth inhibition,[14]; at 100.0 µM,95% (active)
same,growth inhibition,[15]; [17],2%
same,growth inhibition,[15]; [18],7%
same,growth inhibition,[15]; at 50.0 µM,93.5% (active)
same,growth inhibition,[16]; at 1.2 µM,-6%
same,growth inhibition,[16]; at 3.7 µM,0%
same,growth inhibition,[16]; at 11.0 µM,-5%
same,growth inhibition,[16]; at 33.0 µM,-1%
same,growth inhibition,[16]; at 100.0 µM,98% (active)
